# Measurements from PubChem BioAssay (Tox21).
# Results filed as inconclusive are left out. A call without a number means that no potency is given here. A number with no mark means an inactive call. Calls of active or inactive are those of the source. Calls come from the whole dose curve; as a rule, active = well fitted curve in the direction sought with a large enough effect in the repeat runs; inconclusive = weak or mixed curves; inactive = no such curve, though single readings can be large; an effect the other way counts as inactive or inconclusive.
# Test system: not listed separately
# Test: qHTS assay to identify small molecule antagonists of the retinoid-related orphan receptor gamma (ROR-gamma) signaling pathway - cell viability counter screen (AID 1159520)
# Settings: Tet-on RORgamma CHO cells viability, ATP luminescence, 16 h; series mostly up to 92.4 µM
# Method in brief: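 Cytotoxicity was read from cellular ATP (CellTiter-Glo luminescence) after 16 hr at 37 C with 1 uM doxycycline induction. The inducer was added 2 hr after compound transfer to Tet-on ROR gamma CHO cells.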
# Note: nearly all actives have a fitted effect of over 50% in size.
# Potency is the fitted concentration of half-maximal effect.
SMILES,Potency,"activity, negative = cytotoxicity"
ClC(c1ccccc1)(c1ccccc1)c1ccccc1,inactive,
CCOC=C(C(=O)OCC)C(=O)OCC,inactive,
c1ccc2occc2c1,inactive,
CCCCNc1ccc(NCCCC)c2c1C(=O)c1ccccc1C2=O,,-0.683% [at 19 µM]
NC(=O)C1CO1 (centres undefined),inactive,
Cc1c(Cl)c(=O)oc2cc(O)ccc12,inactive,
CCCCCN=C(N)N/N=C/c1c[nH]c2ccc(OC)cc12,26.6 µM (active),
CCc1c(C)cc(N)c(CC)c1N,inactive,
CCn1c2ccccc2c2ccccc21,inactive,
CC(=O)[C@]1(O)Cc2c(O)c3c(c(O)c2[C@@H](O[C@H]2C[C@H](N)[C@H](O)[C@H](C)O2)C1)C(=O)c1ccccc1C3=O,26.6 µM (active),
CCN(CC)c1ccc(N=Nc2ccccc2)cc1,inactive,
CCc1cccc(C)c1N(C(=O)C(=O)O)C(C)COC (centres undefined),inactive,
NCc1cccc(C2CCN(C(=O)c3ccc(C#Cc4ccccc4F)o3)CC2)c1,43.3 µM (active),
Cc1ccc(N=Nc2c(O)ccc3ccccc23)c(C)c1,inactive,
C/C=C/C(=O)OCC(C)C,inactive,
N#CCCOCCC#N,inactive,
O=C1OC2(c3ccccc31)c1ccc(O)c(Br)c1Oc1c2ccc(O)c1Br,inactive,
COc1cc2ncnc(Nc3cccc(Cl)c3)c2cc1OC,,-2.63% [at 19 µM]
[Cl][Eu]([Cl])[Cl],inactive,

SMILES,Potency,"activity, negative = cytotoxicity"
NCc1ccco1,inactive,
CC(O)(c1ccc(Cl)cc1)c1ccc(Cl)cc1,inactive,
CC(C)(c1ccc(Oc2ccc(N)cc2)cc1)c1ccc(Oc2ccc(N)cc2)cc1,61.1 µM (active),
CC(C)=NNC(N)=S,inactive,
C=C(C)CCO,inactive,
CN1CCN(C)CC1,inactive,
CC(=O)Nc1ccc(N=Nc2cc(C)ccc2O)cc1,inactive,
CCOC(=O)C1=NN(c2ccc(Cl)cc2Cl)C(C)(C(=O)OCC)C1 (centres undefined),inactive,
CCN(CC)c1ccc(C=O)cc1,inactive,
O=C(NCc1ncc(C(F)(F)F)cc1Cl)c1c(Cl)cccc1Cl,inactive,
C=Cc1ccc(O)c(OC)c1,inactive,
CCCCCCCCOC(=O)c1cc(O)c(O)c(O)c1,2.43 µM (active),
O=C1C=CC(=O)N1c1cccc(N2C(=O)C=CC2=O)c1,12.2 µM (active),
COCCC(=O)OC,inactive,
C=C[Si](C)(C)Cl,,5.94% [at 8.39 µM]
Cc1ccc(S(=O)(=O)C(I)I)cc1,17.2 µM (active),
C=C1C(CCl)(CCl)C2(Cl)C(Cl)C(Cl)C1(Cl)C2(Cl)Cl (centres undefined),60.4 µM (active),
Cc1ccc(C=O)cc1,inactive,

# Molecular target: Nuclear receptor ROR-gamma (Homo sapiens) (UniProt P51449)
# Test: qHTS assay to identify small molecule antagonists of the retinoid-related orphan receptor gamma (ROR-gamma) signaling pathway (AID 1159521;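 for activity change, negative = inhibition: CHO cells with doxycycline inducible ROR-gamma driving an RORE luciferase reporter; top concentration of the series differs between compounds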)
# Settings: Tet-on RORgamma CHO cells, RORE-luciferase, 16 h; series mostly up to 92.4 µM
# Method in brief: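 Tet-on RORγ CHO cells carrying a ROR response element–luciferase reporter were pretreated with compounds for 2 h, then induced with 1 uM (final) doxycycline hyclate for 16 h at 37 C. Antagonism was read as decreased ONE-Glo luminescence.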
SMILES,Potency,"activity change, negative = inhibition"
ClC(c1ccccc1)(c1ccccc1)c1ccccc1,inactive,
CCOC=C(C(=O)OCC)C(=O)OCC,inactive,
c1ccc2occc2c1,inactive,
CCCCNc1ccc(NCCCC)c2c1C(=O)c1ccccc1C2=O,,-8.88% [at 19 µM]
NC(=O)C1CO1 (centres undefined),inactive,
Cc1c(Cl)c(=O)oc2cc(O)ccc12,inactive,
CCCCCN=C(N)N/N=C/c1c[nH]c2ccc(OC)cc12,33.5 µM (active),
CCc1c(C)cc(N)c(CC)c1N,inactive,
CCn1c2ccccc2c2ccccc21,inactive,
CC(=O)[C@]1(O)Cc2c(O)c3c(c(O)c2[C@@H](O[C@H]2C[C@H](N)[C@H](O)[C@H](C)O2)C1)C(=O)c1ccccc1C3=O,inactive,
CCN(CC)c1ccc(N=Nc2ccccc2)cc1,inactive,
CCc1cccc(C)c1N(C(=O)C(=O)O)C(C)COC (centres undefined),inactive,
NCc1cccc(C2CCN(C(=O)c3ccc(C#Cc4ccccc4F)o3)CC2)c1,34.4 µM (active),
Cc1ccc(N=Nc2c(O)ccc3ccccc23)c(C)c1,inactive,
C/C=C/C(=O)OCC(C)C,inactive,
N#CCCOCCC#N,inactive,
O=C1OC2(c3ccccc31)c1ccc(O)c(Br)c1Oc1c2ccc(O)c1Br,inactive,
COc1cc2ncnc(Nc3cccc(Cl)c3)c2cc1OC,,-11.5% [at 19 µM]
[Cl][Eu]([Cl])[Cl],inactive,

SMILES,Potency,"activity change, negative = inhibition"
NCc1ccco1,inactive,
CC(O)(c1ccc(Cl)cc1)c1ccc(Cl)cc1,inactive,
CC(C)(c1ccc(Oc2ccc(N)cc2)cc1)c1ccc(Oc2ccc(N)cc2)cc1,61.1 µM (active),
CC(C)=NNC(N)=S,inactive,
C=C(C)CCO,inactive,
CN1CCN(C)CC1,inactive,
CC(=O)Nc1ccc(N=Nc2cc(C)ccc2O)cc1,inactive,
CCOC(=O)C1=NN(c2ccc(Cl)cc2Cl)C(C)(C(=O)OCC)C1 (centres undefined),30.6 µM (active),
CCN(CC)c1ccc(C=O)cc1,inactive,
O=C(NCc1ncc(C(F)(F)F)cc1Cl)c1c(Cl)cccc1Cl,12.2 µM (active),
C=Cc1ccc(O)c(OC)c1,inactive,
CCCCCCCCOC(=O)c1cc(O)c(O)c(O)c1,1.93 µM (active),
O=C1C=CC(=O)N1c1cccc(N2C(=O)C=CC2=O)c1,3.86 µM (active),
COCCC(=O)OC,inactive,
C=C[Si](C)(C)Cl,,-27.2% [at 8.39 µM]
Cc1ccc(S(=O)(=O)C(I)I)cc1,6.11 µM (active),
C=C1C(CCl)(CCl)C2(Cl)C(Cl)C(Cl)C1(Cl)C2(Cl)Cl (centres undefined),48 µM (active),
Cc1ccc(C=O)cc1,inactive,
